We go through 23 compounds from PubChem BioAssay (NCI).

The panel holds about 79,000 compounds, 15% with a hit somewhere; the sample as a whole holds those more often. A number with no mark means an inactive call. Active and inactive are the calls of the source. Rule as the data show it: active = growth inhibition above about 70%; inactive = the rest.

This test in a line: NCI Yeast Anticancer Drug Screen. Data for the cln2 rad14 strain (AID 165).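 Also: 0% = growth equal to vehicle treated cultures.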 The settings on record: S. cerevisiae cln2 rad14 strain, at 50.0 µM (retest, dose inferred, filed as 5.0), hits give high values. The method, boiled down:
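Growth inhibition, relative to vehicle-treated controls, is the read-out. The test organism is a yeast strain with defined genetic alterations, cln2 rad14.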
`CC(C)C(O)C(C)C`: the growth inhibition was -1%.

On to `O=C1CSC2(CCN(CCCN3c4ccccc4Sc4ccc(Cl)cc43)CC2)N1`, for which the growth inhibition is 100% (active).

For the compound `C1=CN2C(c3ccccc3)=NN(c3ccccc3)[C@@H]2c2ccccc21`, the growth inhibition was 22%.

Take `CC(=O)Nc1ccc(-c2csc(Nc3ccnc4cc(Cl)ccc34)n2)cc1`: the growth inhibition is 4%.

For the compound `O=C(Nc1ccc(/C=C/c2ccc(NC(=O)c3cc(S(=O)(=O)O)c4cccnc4c3O)cc2S(=O)(=O)O)c(S(=O)(=O)O)c1)c1cc(S(=O)(=O)O)c2cccnc2c1O`, the growth inhibition is 95% (active).

Regarding `COc1ccccc1C1C2=C(COC2=O)OC(C)(C)Oc2cc3c(cc21)OCO3` (stereo not drawn), the growth inhibition was 95% (active).

Consider `COC(=O)CSc1n[nH]c(-c2ccc(O)c([N+](=O)[O-])c2)n1`, for which the growth inhibition is 57%.

As for `COc1ccc(CN2CCCN(Cc3ccc(OC)cc3OC)C2c2cccc([N+](=O)[O-])c2O)c(OC)c1`, the growth inhibition was 27%.

`Oc1c(Cl)cc(C(c2cc(Cl)c(O)c(Cl)c2)C(Cl)(Cl)Cl)cc1Cl`: the growth inhibition was 98% (active).

For `Cc1cc(Cl)cc2c1NC(=O)C2(O)C/C(=N/NC(=O)CC#N)c1cccc([N+](=O)[O-])c1` (stereo not drawn), the growth inhibition was 1%.

Take `COc1ccc(C2Oc3ccc(Cl)cc3C=C2[N+](=O)[O-])cc1` (stereo not drawn): the growth inhibition is 93% (active).

Take `CN(Cc1cc(Cl)cc(Cl)c1O)Cc1c(O)ccc2ccccc12`: the growth inhibition is 99% (active).

On to `Cc1c(NC(=O)/C(=N/NC(=S)N=N)C2C(=O)CC(C)(C)CC2=O)c(O)c2ccccc2c1O`, for which the growth inhibition was 99% (active).

As to `O=C1CCC(Cc2ccccc2Br)C(=O)N1` (stereo not drawn), the growth inhibition was 8%.

On to `O=C1CSc2ccccc2-n2cccc21`, for which the growth inhibition was 30%.

As for `CCCc1cc2c(cc1CS(=O)(=O)CC)OCO2`, the growth inhibition is 0%.

For `CS(=O)(=O)C(c1nc2nnc(NC(=O)Nc3ccc(Cl)cc3)n2[nH]c1=O)c1nc2nnc(NC(=O)Nc3ccc(Cl)cc3)n2[nH]c1=O`, the growth inhibition was 3%.

Consider `COc1cc(C2c3cc4c(cc3OC3(O)C=C(C)OC(=O)C23)OCO4)cc(OC)c1OC` (stereo not drawn), for which the growth inhibition is 5%.

With `CC(C)OCc1cccc2ccnc(COC(C)C)c12`, the growth inhibition is 87% (active).

In the case of `COc1cc2c(cc1OC)-c1nc(Nc3ccccc3)sc1CC2`, the growth inhibition was 88% (active).

Turning to `NC(=O)CCSC(=S)N1CCOCC1`, the growth inhibition was -2%.

Take `CC1=C(c2ccccc2)C(=O)OC1=O`: the growth inhibition was 3%.

On to `CC1=C(C)CC2C(=O)C(C(O)CC(C)C)=CC(=O)C2C1` (stereo not drawn), for which the growth inhibition is 86% (active).
